Screening data (PubChem BioAssay)
USP17 block: inhibitors of human USP17 deubiquitinase; hit rate 6.5% among 47,000; purified USP17, Ub-rhodamine cleavage fluorescence, 3 h; A8MUK1; inhibition, % at 50 µM
USP10 block: blocks human USP10 ubiquitin-rhodamine cleavage; Q14694; purified USP10, Ub-rhodamine fluorescence, 60 min; inhibition, % at 20 µM; hit rate 1.1% among 47,000
USP28 inh: blocks human USP28 ubiquitin-rhodamine cleavage | Q96RU2 | inhibition, % at 25 µM | hit rate 3% among 47,000 | purified USP28, Ub-rhodamine cleavage fluorescence, 30 min | AID 1645857
USP8 block: blocks human USP8 ubiquitin-rhodamine cleavage; inhibition, % at 20 µM; hit rate 4.2% among 47,000; purified USP8, Ub-rhodamine cleavage fluorescence, 30 min; P40818
USP30 inh: inhibitors of human USP30 deubiquitinase | AID 1645860 | purified USP30, Ub-rhodamine cleavage fluorescence | Q70CQ3 | inhibition, % at 25 µM | hit rate 5.3% among 47,000
An asterisk follows results filed as active; · = not tested or not shown. Most compounds without a hit are left out; they make up all but 14% or so of the library. Rule as the data show it: active = inhibition above about 30%; inactive = the rest.

SMILES | USP17 block | USP10 block | USP28 inh | USP8 block | USP30 inh
Cn1c(COc2cccc3cccnc23)nnc1SCC(N)=O | -8.4 | -0.3 | -12.7 | 1.7 | -19.7
CCc1cc(C(=O)c2ccc(OC)cc2)c(NC(=O)CN2CCCCC2)s1 | 4.7 | 4.8 | 18.6 | 5.1 | 73.9*
Cc1cc(C(=O)COC(=O)c2ccc[nH]c2=O)c(C)n1-c1ccc2c(c1)OCO2 | 66.5* | 2.6 | 0.1 | 30.4* | -30.1
COc1cccc(NC(=O)Cn2cnc(NC(=O)c3ccccc3)n2)c1 | 6.8 | 1.1 | 6.2 | 5.9 | 11.9
CCc1ccc2[nH]c(=O)c(CN(CCc3ccc(OC)c(OC)c3)C(=O)Nc3ccccc3)cc2c1 | 44.2* | 11.4 | 22.9 | 3.0 | 54.4*
O=C(NC(c1ccccc1)c1nnc(N2CCOCC2)o1)c1ccccc1Cl (configuration not stated) | 15.1 | -0.5 | 9.4 | 13.6 | 23.8
CC1CCN(c2ccc3nnc(CCC(=O)NCc4ccco4)n3n2)CC1 | 0.4 | 1.2 | 11.8 | 7.9 | 12.3
O=C(NC1CCC1)c1c2c(-c3ccncc3)ncnc2n2ccccc12 | 67.8* | -3.9 | · | -19.0 | ·
COc1cccc(CN2CCC3(CC2)OC(C(=O)N2CCCCC2)Cn2ccnc23)c1 (configuration not stated) | -22.2 | -1.7 | -7.0 | -124.0 | -0.2
NS(=O)(=O)c1ccc(NS(=O)(=O)c2ccc(NC(=O)Nc3ccc(Cl)cc3)cc2)cc1 | 40.8* | 27.2 | 74.7* | 22.7 | 48.9*
CC(=O)c1c(O)c2ccccc2n(Cc2ccccc2)c1=O | -32.2 | -4.6 | -19.8 | 36.0* | -76.7
CC1=C(C(=O)OC(C)C)C(c2ccc([N+](=O)[O-])cc2)n2c(nc3ccccc32)N1 (configuration not stated) | 2.3 | 3.3 | -1.7 | -26.0 | 7.2
COc1ccccc1CNC(=O)c1c(O)c2cnn(-c3cccc(C)c3)c2[nH]c1=O | 39.1* | 29.9 | 76.0* | 81.6* | 10.8
CCS(=O)(=O)c1ccccc1C(=O)Nc1ccc2sc(C)nc2c1 | 4.7 | 0.2 | 54.7* | 16.3 | 5.5
Fc1ccccc1-c1nnc(SCc2ccccc2)n1Cc1ccccc1 | 48.1* | 11.5 | 63.8* | 29.0 | 56.2*
Cc1ncoc1C(=O)N1CCCC(c2ncc(Cc3ccccc3Cl)o2)C1 (configuration not stated) | -14.1 | -4.9 | -7.7 | -17.4 | -27.2
O=C(O)CSc1ccc(C(F)(F)F)cn1 | 0.2 | -1.1 | 4.7 | -2.8 | 15.9
Cc1ccccc1CC(=O)NCC(=O)Nc1nc2ccccc2[nH]1 | 44.3* | 2.5 | 26.8 | 6.9 | 31.8*
COc1ccc(S(=O)(=O)N(Cc2ccc3c(c2)CCO3)C2CC2)cc1 | 18.5 | 9.1 | 0.0 | 8.1 | 12.8
Cc1cc(C)c(C#N)c(SCC(=O)Nc2nsc(-c3ccc(C(C)(C)C)cc3)n2)n1 | -0.4 | 7.2 | 0.9 | 7.8 | 2.3
Cc1c2c(nc3ccccc13)-c1ccccc1CC2 | 5.0 | 3.8 | 55.2* | 15.8 | -22.3
Cn1c(CCN2CCN(c3ccc(F)cc3)CC2)nc2cc(NC(=O)c3ccc(Cl)cc3)ccc21 | 33.1* | 7.7 | 24.0 | 36.7* | 35.7*
Cc1ccc(NC(=O)COc2ccccc2/C=C2/NC(=O)N(Cc3ccc(F)cc3)C2=O)cc1 | 29.0 | 36.1* | 39.3* | 24.2 | 45.2*
Cc1c(CC(=O)N2CCN(c3ncccn3)CC2)c(=O)oc2cc(O)ccc12 | 62.6* | 4.2 | -3.5 | 3.7 | -8.7
COc1ccccc1N(CC(=O)NCc1ccc(F)cc1)C(=O)CCC(=O)Nc1ccccn1 | 3.4 | -0.1 | 6.7 | -2.7 | 35.2*
SMILES | USP17 block | USP10 block | USP28 inh | USP8 block | USP30 inh
COc1cccc(NC(=O)Cn2cnc3c(cnn3C(C)(C)C)c2=O)c1 | -7.1 | -3.1 | 30.2* | -5.6 | -19.2
N#Cc1ccccc1S(=O)(=O)N1CCN(c2nnnn2-c2ccccc2)CC1 | 2.8 | -2.6 | 3.2 | -0.4 | 2.5
CC(C)(C)OC(=O)N1C[C@@H]2C[C@@]3(C)[C@H](CCC[C@@H]13)N2C(=O)c1cccnn1 | 7.2 | 1.6 | -0.1 | 11.0 | 12.5
COc1ccc2c(C)c(CC(=O)N3CCN(c4ccccc4)CC3)c(=O)oc2c1 | -11.5 | -0.7 | 8.5 | -3.2 | 12.0
COc1ccccc1CNc1ncnc2c1[nH]c1ccccc12 | -4.6 | -5.6 | -5.2 | -12.5 | -32.6
CC1(C)Cc2c(sc3nc(SCc4ccccc4)nc(SCC(=O)Nc4ccccc4)c23)CO1 | -7.4 | 0.1 | -2.2 | -13.0 | 3.7
O=C(NCc1ccco1)c1c2c(nc3ccccc13)-c1ccccc1CC2 | 2.4 | -0.2 | -2.3 | 54.6* | -31.7
O=c1ccc(-c2cc3ccccc3o2)cn1Cc1ccccc1-c1ccccc1 | 48.3* | 25.1 | 62.4* | 84.1* | -85.7
COc1c2n(c3ccccc13)[C@@]1(O)C(=O)N(C)C(=O)[C@@]1(O)c1c-2n(C)c2ccc(Cl)cc12 | 59.3* | 24.9 | 41.8* | -16.9 | -63.5
COc1cccc(NC(=O)c2nn(-c3cccc(F)c3)c(OC)cc2=O)c1 | 4.7 | -1.4 | 10.6 | 20.9 | 9.3
CC(CN=C1NS(=O)(=O)c2ccccc21)c1ccccc1 (configuration not stated) | 13.7 | 8.8 | 15.0 | 28.7 | 15.8
O=C(Cn1c(C(F)(F)F)nc2cc3c(cc21)OCCO3)NC1CCCC1 | 35.2* | -0.2 | -5.8 | 0.0 | 3.0
CN(C)C(=O)c1sc2nccnc2c1C1CCN(C(=O)OC(C)(C)C)C1 (configuration not stated) | -5.7 | -1.2 | -2.8 | -3.7 | 6.3
COc1cccc(N2CCN(c3ccc4nnc(CCC(=O)NCc5ccc6c(c5)OCO6)n4n3)CC2)c1 | 17.6 | -3.9 | 0.2 | 6.3 | 3.8
Cc1ccc2c(c1)C(C)(C)C1(C)NC(=O)CN21 (configuration not stated) | 0.9 | -2.7 | -1.9 | -2.3 | -10.6
C=C1C(=O)OC(CCCCC)C1C(=O)O (configuration not stated) | -35.8 | 7.2 | 35.9* | 6.5 | 8.0
Cc1ccc(-c2noc(-c3ccc(N4CCC5(CC4)OCCO5)nc3)n2)cc1 | 0.9 | 0.7 | -4.8 | 5.2 | -0.7
CCN(CC)c1nc(F)c2c(c1F)S(=O)(=O)CCN2Cc1ccccc1 | 64.3* | -9.0 | 15.7 | 94.7* | 23.7
Cn1c(CCNC(=O)c2[nH]nc3c2CCc2ccccc2-3)nc2ccccc21 | 77.7* | 17.9 | 52.2* | 59.4* | -11.3
O=C(NC1CCCCC1)C(c1ccccc1)N(C(=O)c1cccs1)c1ccc2c(c1)OCO2 (configuration not stated) | 1.5 | 2.7 | -5.6 | 11.7 | 11.7
